Test results reported in ChEMBL document CHEMBL5308541, “MAIP: An Open-Source Tool to Enrich High-Throughput Screening Output and Identify Novel, Druglike Molecules with Antimalarial Activity” (ACS Med Chem Lett, 2023).
About 420 (8.8%) of roughly 4,800 compounds showed an effect of 50% or more. This excerpt belongs to a sample that is enriched for strong results.

System: Plasmodium falciparum
Assay: Confirmatory screen in NF54 nanoGlo assay, in single point, at 2uM, 72h
Format: functional, Erythrocyte
Settings: timepoint 72 hour

Compound	% Inhibition [%]
CN(C)CCN1CCC(CNCc2ccc3ncccc3c2)CC1	5
O[C@H]1CCN(Cc2ccccc2CNc2cccc(-n3ccnc3)n2)C1	94
CC(C)c1ccc(-c2noc(CCN3CCN(CCCN(C)C)CC3)n2)cc1	25
Cc1cc(C)c(-c2csc(Nc3ncnc4[nH]ncc34)n2)cc1C	19
Cc1c(CN2CCC(O)(Cn3ccnc3)CC2)[nH]c2c(Cl)cccc12	96
O=C(Nc1cnc2c(c1)COCC2)c1cc2c(OC(F)(F)F)cccc2[nH]1	95
COC(=O)c1cn(CCNc2ccnc3cc(Cl)ccc23)cc2c(O)nnc1-2	95
c1ccc(CCC23CN(Cc4ccccn4)CC2CN(Cc2ccns2)C3)cc1 (stereo unspecified)	88
C[C@H](Nc1nc(N)c2ccccc2n1)c1cccc(-n2cncn2)c1	36
COc1cc2nc(-c3ccc(F)c4cccnc34)nc(N)c2cc1OC	98
Cc1cc(NC[C@H](O)COc2ccc(F)cc2)nc2ccccc12	76
Clc1cccc(N2CC[C@H](CNC3CCN(Cc4ccco4)CC3)C2)c1	66
CCN1C[C@H](Nc2nc(C)nc3sccc23)[C@@H](OC)C1	98
CNc1nc(N[C@H]2CCCN(Cc3ccc(Cl)cc3)C2)nc2c1CCC2	79
COc1ccc2c(N3CC[C@H](CN4CCCC4)C3)ccnc2c1	99
CC(C)c1ccc(-c2nc(CN3CCCCC3)cc(CN3CCCCC3)c2O)cc1	93
CCCN1CCC(Nc2cc(C)nc3ccccc23)CC1	77
CNc1nc(C)c(-c2ccnc(Nc3cccc(S(C)(=O)=O)c3)n2)s1	58
c1ccc(-c2ccnc(C3CCN(CC45CNCC4C5)CC3)n2)cc1 (stereo unspecified)	94
COc1ccc2[nH]cc(-c3ccc(N)nc3)c2c1	-7
C[C@H]1CCCN(CCNC(=O)c2ccc(-c3ccc4c(=O)[nH]ccc4c3)cc2)C1	58
CN1CCN(CCOc2ccccc2CN(C)Cc2cc3cc(F)ccc3[nH]2)CC1	87

Compound	% Inhibition [%]
O=C(NCCN1CCCCC1)c1cccc(-c2cnc3ccc(F)cn23)c1	26
Cc1ccc(-c2cccc3c(C(=O)NCCCN4CCC(N5CCCCC5)CC4)cc(C)nc23)cc1	98
CCN(Cc1[nH]c2ccc(Cl)cc2c1C)CC1CCN(C2CCN(C)CC2)CC1	89
Cc1cc(N2CCC(N(C)Cc3cc(-c4ccccc4)n[nH]3)CC2)nc(N)n1	21
COc1ccc(CNCc2cc3ccccc3[nH]2)cc1CN(C)C	59
CC(C)(C)n1ncc2c(NCc3ccc4cccnc4c3O)ncnc21	27
Cc1cnccc1NCCNCc1cccc(OCCCCN2CCOCC2)c1	95
CN1CCN(CC2CCN(c3ccnc4ccccc34)CC2)CC1	99
Nc1ccnc2ccc(-c3ccc(C(=O)NCC4CCOCC4)cc3)cc12	77
N#Cc1ccc(N2C[C@H](COCC3CC3)C3(CCN(Cc4cccc(O)c4)CC3)C2)cc1C(F)(F)F	80
OC[C@H](CNCc1cc2ccc(F)cc2[nH]1)c1ccccc1Cl	72
CCCN1CCC(N2CC(c3cccnc3)C(c3nc(C4CCCC4)no3)C2)CC1 (stereo unspecified)	-2
Cc1ccc2nc(-c3cccc(NC(=O)c4ccc(OC(F)(F)F)c(Cl)c4)c3)[nH]c2n1	72
COc1ccc2nc3cc(Cl)ccc3c(O)c2c1	57
Cc1noc(-c2ccnc(NC[C@@H](c3ccccn3)N3CCOCC3)c2)n1	93
CCN1CCN([C@H]2CCN(c3ccnc4ccncc34)C2)CC1	97
COCCN1CCC[C@@]2(CCN(c3ccnc4cc(Cl)ccc34)C2)C1	99
CC1CN(c2ccccc2NC(=O)c2ccc(-c3cnco3)cc2)CC(C)O1 (stereo unspecified)	-6
c1ccc2c(CNCCC3CCN(c4ccncc4)CC3)csc2c1	77
Cc1cc(O)c(Cl)cc1-c1cccc2c(N)ccnc12	91
CCc1ccc2ncnc(NCCCN3CCN(CCO)CC3)c2c1	43
COc1ccc(-c2cc(-c3ccccc3O)n([C@@H]3C(=O)Nc4ccc(Br)cc43)n2)cc1	31

Compound	% Inhibition [%]
CCN(C)CC1CCN(c2nc(NCCOC)nc(N3CCC(CN(C)CC)C3)n2)C1 (stereo unspecified)	1
CN1C(C)(C)CC(NC(=O)c2ccc(-c3cc(-c4cccc(C(F)(F)F)c4)n[nH]3)cc2)CC1(C)C	45
O=C(NCc1ccc(N2CCNCC2)c(F)c1)c1ccc(-c2noc(C(F)(F)F)n2)cc1	57
COc1ccc2cc(NC(=O)c3cc(-c4c(C)nn(C)c4C)[nH]n3)cnc2c1	73
O[C@H]1CCN(Cc2cccc(NCc3cn4ccnc4s3)c2)C1	38
Cn1nnc(C(=O)N2CCCCC23CCCCCC3)n1	68
CCN(Cc1cnn(-c2cccc(Cl)c2)c1)CC1CCN(C2CCN(C)CC2)CC1	79
CN(C)C1(CNc2nc(C(F)(F)F)nc3cc4c(cc23)OCO4)CCCCCC1	49
Cc1nc(N2CCN(C)CC2)cc(N2CCN(S(=O)(=O)c3ccccc3C(F)(F)F)CC2)n1	67
Cc1ocnc1CNC[C@H](O)c1ccc(Cl)c(Cl)c1	89
Cn1cc(-c2cncc(C(=O)NC3CCN(c4cccc(F)c4)CC3)c2)cn1	51
CCOc1cc(C(=O)NC2CCN(CC3CCCC3)CC2)cc(-c2ccccc2)c1OC	95
CC1(N2CCC2)CCC(NC[C@H]2CCN(Cc3ccccc3)C2)CC1 (stereo partly specified)	66
Cc1ccc2[nH]c(CNC[C@@H](CO)C3CCC3)cc2c1C	65
Cc1ccc2[nH]c(-c3cc4n(n3)CCN(c3ccnc(N)n3)C4)nc2c1C	89
Cc1cc(N2CCC(NCCCN3CCCc4ccccc43)CC2)nc(N)n1	74
COc1ccnc(NCCCc2nc(-c3ccncc3)cs2)n1	65
c1cncc(-c2ccc(CNC3CCN(Cc4cccs4)CC3)cc2)c1	45
Cc1cc(N2CCC(NC3CCCC3Cc3ccc(F)cc3)CC2)nc(N)n1 (stereo unspecified)	96
FC(F)(F)c1ccc(N2CCC[C@H](NC3CCN(Cc4ccco4)CC3)C2)nc1	21
c1ccc(CNc2ccc(-c3noc(C45CCCN(CCC4)C5)n3)cn2)cc1	82
Cc1cc(O)c(Cl)cc1-c1ccc2nccc(N)c2c1	90
